Many of the other results were omitted from the sample, so hits are more common in it than they were.
Methyltransferases: Primary Screen for Target Class Profiling of Small Molecule Inhibitors of Methyltransferases; purified enzyme, MTase-Glo SAH luminescence; active compounds read low; calls only at 40 µM; 25,000 tested, 3.9% active; call rule not given here
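Each enzyme was reacted with SAM and its substrate, with compounds tested once at 40 uM; SAH formed was read by MTase-Glo luminescence.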
* = called active by the depositor; i = inactive; + = active, no number; ! = repeats disagree. % is scaled to controls: 0 for no effect and ±100 for the full control effect.

SMILES | Methyltransferases
O=S(=O)(NCCn1c(CCc2ccccc2)nc2ccccc21)c1ccc(Br)cc1 | i
CC(C)OCCCN1C(=O)c2cc3sccc3n2CC1(C)C(=O)NC1CCCCCCC1 (configuration not stated) | i
C=C1C(=O)O[C@H]2C1CCC(C)=C1C(=O)C=C(C)[C@@]12O (some centres not stated) | i
O=C(CN1C(=O)C2(CCCCC2)C1c1ccccc1)NCCc1c[nH]c2ccccc12 (configuration not stated) | i
Brc1c(Br)c(Br)c2n[nH]nc2c1Br | +
COc1ccc(N(C(=O)Nc2c(C)cccc2C)c2cc(Nc3ccc(N4CCN(C)CC4)cc3)ncn2)c(OC)c1 | +
CC1(C(=O)NCc2ccccc2)Cn2c(ccc2-c2ccco2)C(=O)N1Cc1ccc2c(c1)OCO2 (configuration not stated) | i
COc1ccc(OC)c(CCN2C(=O)c3cc4occc4n3CC2(C)C(=O)NC2CCC(C)CC2)c1 (configuration not stated) | i
CCOC(=O)c1cc2n(n1)CC(C)(C(=O)NC1CCCCCC1)N(c1ccc(C)c(Cl)c1)C2=O (configuration not stated) | i
CC1(C)CC[C@]2(C(=O)O[C@@H]3O[C@H](CO)[C@@H](O)[C@H](O)[C@H]3O)CC[C@]3(C)C(=CCC4[C@@]5(C)C[C@H](O)[C@H](O[C@@H]6OC[C@@H](O)[C@H](O)[C@H]6O)[C@@](C)(CO)C5CC[C@]43C)C2C1 (some centres not stated) | i
C=C[C@H]1[C@H](O[C@@H]2O[C@H](CO)[C@@H](O)[C@H](O)[C@H]2O)OC=C(C(=O)OC)[C@H]1CCO | +
Cc1ccc(C(=O)Cn2nc3n(CCCOC(C)C)c(=O)c4ccccc4n3c2=O)c(C)c1 | i
Cc1ccc(-n2ccnc2-c2cc3n(n2)CCNC3)cc1N1CCCC1=O | i
CCCn1c(=O)c2ccc(C(=O)NC(C)C)cc2n2c(=O)n(CC(=O)Nc3cc(F)ccc3F)nc12 | i
Cc1ccc(NC(=O)CSc2nnc3n(CC(C)C)c(=O)c4cc(F)ccc4n23)c(C)c1 | i
O=C(OC[C@H]1O[C@H](O[C@]2(CO)O[C@H](CO)[C@@H](O)[C@@H]2O)[C@H](O)[C@@H](O)[C@@H]1O)c1ccccc1 | i
CC1CCC(NC(=O)C2(c3ccccc3)Cn3c(cc4sccc43)C(=O)N2Cc2ccc(F)cc2)CC1 (configuration not stated) | i
CCOc1ccc(CN2C(=O)c3cc4occc4n3CC2(C)C(=O)NC2CCC(C)CC2)cc1 (configuration not stated) | i
Cc1cc(Nc2ccc(NC(=O)c3ccc(Nc4ccnc5ccccc45)cc3)cc2)nc(N)n1 | +
COC(=O)Cn1c(=O)oc2cc(S(=O)(=O)NCCN3CCOCC3)ccc21 | i
CC1(C(=O)NC2CCCCCCC2)Cn2c(cc3occc32)C(=O)N1CCN1CCOCC1 (configuration not stated) | i
CC1=C(C(=O)OCc2ccccc2)C(c2ccc(-c3ccccc3)cc2)NC(=O)N1CCCCCC(=O)O (configuration not stated) | +
Oc1ccc(C2CNCc3sccc32)cc1O (configuration not stated) | +
C=C(C)C(=O)O[C@H]1/C(C=O)=C\CC/C(CO)=C/[C@H]2OC(=O)C(=C)[C@@H]2[C@@H]1OC | i
Fc1ccc(-c2nnn3c2nc(N2CCCC2)c2ccccc23)cc1 | i
SMILES | Methyltransferases
CC1(C)CCC(C)(C)c2cc(C#Cc3ccc(C(=O)O)cc3)ccc21 | +
Cc1ccc(Cl)cc1N1C(=O)c2cc3sccc3n2CC1(C)C(=O)NC1CCCCC1 (configuration not stated) | i
O=C(CCn1ccc2cc(S(=O)(=O)N3CCCC3)ccc21)NC1CCCCC1 | i
CN(C)c1ccc(CN2C(=O)c3cc(-c4ccccc4)nn3CC2(C)C(=O)NCc2ccccc2)cc1 (configuration not stated) | i
Cc1ccc2c(c1)c(-n1cccc1)c1n2CC(C)(C(=O)NCCC(C)C)N(Cc2ccco2)C1=O (configuration not stated) | i
CCOc1ccc(CN2C(=O)c3nc4ccccc4n3CC2(C)C(=O)NC2CCCCCC2)cc1 (configuration not stated) | i
CC(C)NC(=O)c1ccc2c(=O)n(Cc3ccccc3)c3nnc(SCC(=O)c4ccccc4)n3c2c1 | i
CCOc1ccc(-c2cc3n(n2)CC(C)(C(=O)NCCC(C)C)N(Cc2ccc(OC)cc2)C3=O)cc1 (configuration not stated) | i
CN1C(=O)c2cc(C(=O)N3CCOCC3)nn2CC1(C)C(=O)NCc1ccccc1 (configuration not stated) | i
C=C1C(=O)OC2/C=C(\CO)CC/C=C(\C=O)C(OC)C(OC(=O)C(C)CC)C12 (configuration not stated) | +
COc1cc2c(Oc3ccc(NC(=O)C4(C(=O)Nc5ccc(F)cc5)CC4)cc3F)ccnc2cc1OCCCN1CCOCC1 | i
CC1(C(=O)NCc2ccc(Cl)cc2)Cn2c(ccc2-c2ccco2)C(=O)N1Cc1ccccc1 (configuration not stated) | i
COc1cc2ncnc(Nc3ccc(F)c(Cl)c3)c2cc1NC(=O)/C=C/CN1CCCCC1 | +
Oc1ccc([C@@H]2Oc3ccc(O)cc3[C@@H]3CCC[C@@H]32)cc1 | i
COc1ccc(CNC(=O)c2sc(=S)n3c2[nH]c(=O)c2cc4c(cc23)OCO4)cc1 | i
COc1ccc(S(=O)(=O)NCc2nc(-c3ccc(OC)c(OC)c3)no2)cc1 | i
CNC(=O)CN1CCC(Oc2cc3c(Nc4cccc(Cl)c4F)ncnc3cc2OC)CC1 | +
CCCn1nc(CNC(=O)c2cc(F)ccc2F)c2ccccc21 | i
CCCCN1C(=O)c2cc(C(=O)Nc3cc(OC)cc(OC)c3)nn2CC1(C)C(=O)NC1CCCC1 (configuration not stated) | i

High-throughput results from PubChem BioAssay.
